Data as given in PubChem BioAssay AID2536 (National Center for Advancing Translational Sciences (NCATS), 2010).

These compounds were tested against Pyruvate kinase PKM (Homo sapiens) (UniProt P14618) (assay: Secondary Concentration-Response Assay for Activators of Human Muscle isoform 1 Pyruvate Kinase: for Probe SAR). Details: purified hPK-M1, ATP production, Kinase-Glo luminescence; active means well fitted curve in the direction sought with a large enough effect; inactive means no such curve, though single readings can be large or run the other way.
Pyruvate kinase PKM (Homo sapiens), sequence (P14618 whole entry, looked up, canonical isoform): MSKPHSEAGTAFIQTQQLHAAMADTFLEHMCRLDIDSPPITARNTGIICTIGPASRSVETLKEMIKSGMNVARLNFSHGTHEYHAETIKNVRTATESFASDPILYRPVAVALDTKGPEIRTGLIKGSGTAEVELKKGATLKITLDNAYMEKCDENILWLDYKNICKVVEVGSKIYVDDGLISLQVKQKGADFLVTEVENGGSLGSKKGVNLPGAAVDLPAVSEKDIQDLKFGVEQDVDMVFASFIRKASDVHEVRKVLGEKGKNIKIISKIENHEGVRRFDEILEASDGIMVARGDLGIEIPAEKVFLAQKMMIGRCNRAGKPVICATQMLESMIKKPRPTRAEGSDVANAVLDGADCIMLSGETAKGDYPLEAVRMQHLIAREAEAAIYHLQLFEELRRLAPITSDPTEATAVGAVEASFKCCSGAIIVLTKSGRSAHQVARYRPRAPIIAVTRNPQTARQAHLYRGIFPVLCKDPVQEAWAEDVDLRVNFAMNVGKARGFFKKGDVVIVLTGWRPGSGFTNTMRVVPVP
Description: NIH Chemical Genomics Center [NCGC]
Matthew G. Vander Heiden, M.D., Ph.D. [Harvard Medical School, 77 Avenue Louis Pasteur, Boston, MA 02115]
Human pyruvate kinase […] (hPK-M1) enzyme was supplied as a highly purified (>95% pure) preparation from Harvard Medical School and assayed for its ability to generate ATP from ADP using phosphoenolpyruvate (PEP) as a substrate. ATP generation was detected in a coupled reaction by luciferase-mediated luminescence, an ATP-dependent process. Pyruvate kinase substrates, PEP and ADP, were present in the assay at Km and approximately 10-fold below Km respectively. The enzyme was assayed at an intermediate level of activity to screen for both inhibitors and activators.
NCGC Assay Protocol Summary for M1-isoform:
Three uL of substrate mix (at r.t.) in assay buffer (50 mM Imidazole pH7.2, 50 mM KCl, 7 mM MgCl2, 0.01% Tween 20, 0.05% BSA) was dispensed into white solid bottom 1,536 well microtiter plates so that the final concentrations of substrates in the assay were 0.1 mM ADP and 0.5 mM PEP. 23 nL of compound were delivered by a pin tool and 1 uL of enzyme mix (final concentration of 1 nM) in assay buffer (4 degree Celsius) was added. Plates were incubated at room temperature for 1 hour. Two uL of detection mix (Kinase-Glo, Promega; at 4 degree Celsius protected from light) was added and luminescence read by a ViewLux (Perkin Elmer) at 1 second exposure/plate. Data were normalized to the uninhibited (row 31). Additionally, a no enzyme and 5-fold enzyme control was dispensed in row 32, split equally between the two conditions.

Max response, inactive:
O=C1CCc2cc(S(=O)(=O)Nc3cccc(Br)c3)ccc2N1 -2.97%, Cc1cc(NS(=O)(=O)c2ccc3c(c2)CCC(=O)N3)ccc1F 2.58%, O=C1CCc2cc(Cl)c(S(=O)(=O)Nc3ccc(Cl)c(Cl)c3)cc2N1 1.66%, Cc1ccc(NS(=O)(=O)c2cc3c(cc2Cl)CCC(=O)N3)cc1Cl 4.8%, O=C1CCc2cc(S(=O)(=O)Nc3ccc(Cl)c(Cl)c3)ccc2N1 4.63%, O=C1CCc2cc(S(=O)(=O)Nc3cc(F)cc(Cl)c3)c(F)cc2N1 1.25%, Cc1ccc(Cl)cc1NS(=O)(=O)c1cc2c(cc1F)NC(=O)CC2 -4.17%, O=C1CCc2cc(S(=O)(=O)Nc3ccc4ncccc4c3)ccc2N1 -1.75%, Cc1cc2c(s1)c1cnn(Cc3cc(F)ccc3F)c(=O)c1n2C 4.73%, Cc1c(Cl)cccc1NS(=O)(=O)c1cc2c(cc1F)NC(=O)CC2 0.151%
